# Screening results (PubChem BioAssay)
# This is a sample that favours compounds with a hit; in the whole collection about 9% have one here.
# ALOX12 inh: blocks human arachidonate 12S-lipoxygenase; P18054; purified 12hLO, xylenol orange hydroperoxide absorbance; Potency, µM (highest dose often 108 µM), inactives show at the highest dose activity change, negative = inhibition, actives largely listed as inhibitors; 580,000 compounds, 1.1% hits; AID 1671190; also: % is scaled to controls: 0 for no effect and ±100 for the full control effect
#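 Hydroperoxide product was detected by ferrous iron/xylenol orange as the 573 to 405 nm absorbance ratio. Arachidonic acid at 40 uM (final) was turned over for 30 min at room temperature by 150 nM human 12hLO, pH 7.0 Hepes buffer, after 15 min compound preincubation.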
# HP1b binding inh: blocks HP1-beta chromodomain binding to methylated histone tails; AlphaScreen HP1-beta / biotin-H3K9me3 peptide binding; P83916; 390,000 compounds, 0.56% hits; Potency, µM (highest dose often 114 µM), for inactives: at the top dose activity change, negative = inhibition, actives largely listed as inhibitors; AID 540317; also: nearly all actives have a fitted effect of over 70% in size
# Target sequence (P83916 whole entry, looked up): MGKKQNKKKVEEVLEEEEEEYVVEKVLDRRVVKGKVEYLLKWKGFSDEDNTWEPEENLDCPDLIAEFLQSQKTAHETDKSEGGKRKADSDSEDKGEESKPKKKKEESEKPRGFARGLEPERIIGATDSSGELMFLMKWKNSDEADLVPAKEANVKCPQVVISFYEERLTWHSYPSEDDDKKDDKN
#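 HP1-beta protein (50 nM final) preincubated 30 min at room temperature with biotinylated H3(1-18)K9me3 peptide (50 nM) in PBS pH 7.4, 0.01% Tween-20, then compound added for 30 min. AlphaScreen streptavidin donor/nickel chelate acceptor beads (10 ug/mL final), 30 min dark, luminescence read.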
# BAZ2B block: blocks human BAZ2B | 360,000 compounds, 4.4% hits | AID 504333 | Potency, µM (titrated, usually from 114 µM), for inactives: at the top dose activity change, negative = inhibition, usual class: inhibitors | Q9UIF8 | AlphaScreen BAZ2B-H3K14Ac peptide displacement; also: % is scaled to controls: 0 for no effect and ±100 for the full control effect; nearly all actives have a fitted effect of over 60% in size
#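 Protein-peptide AlphaScreen: BAZ2B 50 nM, b-H3K14Ac 50 nM, 1x PBS pH 7.4 + 0.01% Tween-20. Preincubation 30 min RT; cpd 30 min RT (top 110 uM); beads 20 min RT, light-protected.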
# JMJD2A Tudor inh: blocks the human JMJD2A Tudor domain; O75164; 390,000 compounds, 4.4% hits; AID 504339; Potency, µM (titrated, usually from 114 µM), for the others: at the highest dose activity change, negative = inhibition, actives largely listed as inhibitors; AlphaScreen JMJD2A-Tudor / H3K4me3 peptide binding; also: % is scaled to controls: 0 for no effect and ±100 for the full control effect; nearly all actives have a fitted effect of over 50% in size
# PLK1 PBD inh: PLK1 (human) polo-box domain binding inhibition; Plk1 PBD binding of FITC phosphopeptide, fluorescence polarization; Potency, µM, for the others: max response, negative = inhibition, actives largely listed as inhibitors; 360,000 compounds, 2.8% hits; also: series mostly up to about 57 µM; % is scaled to controls: 0 for no effect and ±100 for the full control effect; nearly all actives have a fitted effect of over 65% in size
# G9a inh: G9a (human) methyltransferase inhibition. Q96KQ7. G9a H3K9 monomethylation, AlphaScreen, 2 h. Potency, µM (titrated, usually from 102 µM), for the others: at the top dose activity, negative = inhibition, most hits filed as inhibitors. 350,000 compounds, 8.8% hits. AID 504332; also: % is scaled to controls: 0 for no effect and ±100 for the full control effect; nearly all actives have a fitted effect of over 75% in size
# Target sequence (Q96KQ7 913-1193 limits assumed): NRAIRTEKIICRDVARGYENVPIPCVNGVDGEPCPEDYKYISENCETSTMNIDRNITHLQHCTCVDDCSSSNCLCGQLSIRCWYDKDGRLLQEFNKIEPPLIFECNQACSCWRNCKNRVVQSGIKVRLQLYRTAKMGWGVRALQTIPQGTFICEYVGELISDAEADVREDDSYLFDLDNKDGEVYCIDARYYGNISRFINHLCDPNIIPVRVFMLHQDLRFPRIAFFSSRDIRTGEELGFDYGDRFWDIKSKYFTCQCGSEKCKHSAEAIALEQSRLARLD
#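 Readings reflect AlphaScreen signal from monomethyl-H3K9 antibody detection. HMT at 20 nM; substrate b-H3K9 500 nM; cofactor SAM 20 uM; 2 h RT reaction; compounds tested as titrations in qHTS with 15 min preincubation.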
# * = called active by the depositor; ? = inconclusive; . = no result shown; ! = not active in a repeat; [ ] = remark or other dose. Calls follow the shape of the dose curve; as a rule, active = well fitted curve in the direction sought with a large enough effect; inconclusive = small, poorly fitted or top-dose-only effect, or another doubt; inactive = no such curve, though single readings can be large; an effect the other way counts as inactive or inconclusive. Potency is read from the fitted curve at half-maximal effect.
SMILES,ALOX12 inh,HP1b binding inh,BAZ2B block,JMJD2A Tudor inh,PLK1 PBD inh,G9a inh
CCOC(=O)c1ccc(NC(=O)CSc2nnc(CCc3ccc(C)o3)n2-c2ccccc2)cc1,-26.6%,12.4%,-28.7%,-16.6%,-14.5%,44.7µM*
O=C(CSc1nnc(-c2ccccc2)c(-c2ccccc2)n1)NCc1ccco1,-16.0%,?,?,-36.6%[57.1 µM],21.2µM*,20.0%[59 µM]
CCC(=O)OC1=C(C(C)=O)N(Cc2ccccc2)S(=O)(=O)c2ccccc21,4.5%,28.4%,-30.4%,50.1µM*,.,?
COc1ccc(CCN2C(=O)CC(Cc3ccc(C)cc3)C2=O)cc1OC (stereo not drawn),-11.9%,-6.4%,1.5%,10µM*,11.9µM*,-1.6%[0.501 µM]
CCCCN(C(=O)CSc1nnc(-c2ccc(Cl)cc2)o1)c1c(N)n(CC(C)C)c(=O)[nH]c1=O,?,6.2%,0.4%,-12.0%,4.3%,1µM*
NC(=O)c1ccsc1NC(=O)COC(=O)c1nc(Cl)ccc1Cl,-0.1%,21.9%,-5.0%,-12.6%,-9.5%,?
CCN(c1ccccc1)S(=O)(=O)c1ccc(OCc2c(C)noc2C)cc1,0.0%,22.6%,10.6%,-5.6%,-6.3%,11.9%[12.7 µM]
CC(C)C[C@@H](CN1CCC[C@@H]1CN1C(=O)C(=O)NC[C@@H]1Cc1ccccc1)N1C[C@H](Cc2ccc(O)cc2)N(CCc2ccccc2)C(=O)C1=O,?,69.4%,.,-20.9%,-15.4%,.
O=C(CSc1ccccn1)Nc1ccc2[nH]c(=O)[nH]c2c1,0.0%,20.7%,-4.1%,-15.5%,26.7µM*,?
COc1cc(OC)nc(Oc2ccccc2/C=N/O)n1,0.0%,11.8%,.,44.7µM*,-0.3%,.
NS(=O)(=O)c1ccc(NC(=O)/C=C/c2ccco2)cc1,19.8%,?,-28.6%,-28.1%,?,44.7µM*
Cc1cc(C)n2c(SCC(=O)N(CC(C)C)c3c(N)n(CC(C)C)c(=O)[nH]c3=O)nnc2n1,-28.9%,26.0%,-0.2%,-11.7%,-9.1%,17.8µM*
CC(C(=O)Nc1ccccc1F)N1CCN(C)CC1 (stereo not drawn),.,.,50.1µM*,.,.,?
Cc1ccc(S(=O)(=O)N(C)CCCC(=O)Nc2ccncc2)cc1,10.0%[57.4 µM],35.4%,4.5%,-11.3%,-5.4%,-50.7%
Cc1cccc(N(C(=O)CS(=O)CC(=O)Nc2ccc3c(c2)OCO3)C(C)C(=O)NC2CCCC2)c1C (stereo not drawn),-22.8%,22.9%,-27.7%,-4.8%,-6.8%,56.2µM*
CN(CCOc1ccccc1)C(=O)c1ccc(N2CCCC2)c([N+](=O)[O-])c1,1.6%,?,?,?,-16.1%,50.1µM*
CCN1CCN(CC(=O)N2N=CCC2c2ccccc2)CC1 (stereo not drawn),-17.6%,16.5%,-14.9%,-1.4%,-12.0%,31.8%
CC1=NN(C(=O)c2ccc(Cl)cc2)C(O)(c2ccccc2)C1 (stereo not drawn),1.3%,27.0%,50.1µM*,?,7.6%,.
CCNC(=O)C1CC(=O)N(Cc2ccc3c(c2)OCO3)C(=Nc2ccc(F)cc2)S1 (stereo not drawn),18.4%,12.8%,6.1%,-13.4%,0.0%,12.0%[59 µM]
O=C(CCN1C(=O)c2ccccc2C1=O)N1CCN(c2ccccc2)CC1,-7.1%,25.9%,2.9%,-12.0%,-1.4%,6.5%
Cc1csc(N2CCN(c3cc4nc(-c5ccncc5)[nH]c4cc3Cl)CC2)n1,-0.2%,24.7%,?,79.4µM*,-18.6%,7.94µM*
CCCCN(C)CCNC(=O)c1cc(-c2cccnc2)nc2ccc(S(=O)(=O)N3CCC(C)CC3)cc12,?,2.8%,-19.1%,?,26.7µM*,50.1µM*
COC(=O)C1=C(C)N(CCc2ccc(OC)c(OC)c2)C(=O)/C1=C\N(C)C,0.4%[57.4 µM],45.8%,-3.3%,-5.5%,?,44.7µM*
C=CCN(CC=C)S(=O)(=O)c1ccc(NC(=S)NC(=O)c2ccco2)cc1,?,-0.3%,-0.8%,-15.1%,-10.9%,5.6%[2.33 µM]
CCOC(=O)Nc1ccc2c(c1)N(C(=O)CN(CC)CC)c1ccccc1CC2,0.0%,15.2%,2.7%,-11.2%,-9.9%,.
SMILES,ALOX12 inh,HP1b binding inh,BAZ2B block,JMJD2A Tudor inh,PLK1 PBD inh,G9a inh
COc1cc(OC)c(OC)cc1/C=N/NC(=O)c1ccc(=O)n(C)c1,1.0%,18.3%,-3.6%,-18.4%[57.1 µM],-20.5%,22.7%[59 µM]
CCCSc1oc(-c2ccco2)nc1S(=O)(=O)c1ccc(Br)cc1,-26.7%,21.0%,-18.3%,2.4%,.,-46.6%[59 µM]
Cc1[nH]c2ccccc2c1/C=C/c1cc[n+](C)cc1,-98.4%,13.2%,56.2µM*,-11.6%,59.6%,14.3%[12.7 µM]
COc1cccc(OC)c1NC(=O)Cn1nc(C)c2ccccc2c1=O,21.5%,-5.3%,4.4%,?,29.9µM*,.
C#CCn1c(O)c(/C=C2/C=Nc3ccccc32)sc1=O,-3.3%,.,.,.,.,.
Cc1ccsc1/C=C1\SC(=S)N(CC2CCCO2)C1=O (stereo not drawn),-21.9%,44.7µM*,10µM*,10µM*,-3.1%,5.01µM*
COc1cc(/C=C(\C#N)c2nnc(N3CCOCC3)n2-c2ccccc2)ccc1O,-22.4%,20.9%,-2.0%,-12.7%,-1.0%,?
CCC(c1nnnn1Cc1ccco1)N1CCN(C(=O)c2ccco2)CC1 (stereo not drawn),?,28.5%,?,?,-16.7%,2.4%[59 µM]
CCN(CCO)c1ccc(-n2c(N)c(C(=O)OC)c3nc4ccccc4nc32)cc1,?,-5.9%,?,79.4µM*,-8.5%,35.5µM*
COc1ccc(CC(=O)NCc2n[nH]c(=S)n2-c2cccc(Cl)c2)cc1,-8.5%,43.9%,-20.3%,50.1µM*,0.8%,3.16µM*
Cc1ccc(Nc2nc(C(N)=O)c(NC(=O)c3ccccc3Br)s2)cc1,14.1µM*,3.6%[57 µM],9.0%,-10.1%,.,-23.1%[59 µM]
NS(=O)(=O)c1cc(C(=O)O)cc(N2CCCC2)c1Oc1ccccc1,-21.3%,9.7%,5.4%,-10.1%,-6.2%,17.8µM*!
COc1cccc(N2CC(C(=O)Nc3nnc(SCC(=O)NCC4CCCO4)s3)CC2=O)c1 (stereo not drawn),-5.6%,32.2%,-8.9%,-8.3%,-23.9%,16.0%[12.7 µM]
CCc1ccc(/C=C2\C(=N)N3N=C(CC(=O)N4CCCCC4)SC3=NC2=O)cc1,3.6%,39.9%,?,0.7%,?,2.1%
COCCNCCOc1ccc(C)cc1[N+](=O)[O-],?,?,?,25.1µM*,-7.6%,-40.6%
Cc1ccccc1NC(=O)C1c2ccccc2Oc2ccccc21,1.7%,35.0%,-18.0%,?,-2.6%,?
COc1ccc(N2CCN(CCCNC(=O)c3ccc4nc(Cc5ccccc5)oc4c3)CC2)cc1,?,-33.1%[57 µM],39.8µM*,31.6µM*,.,14.1µM*
O=C1NC2(CCCCCC2)C(=O)N1Cc1cccc([N+](=O)[O-])c1,-1.5%,1.2%,-12.9%,?,26.7µM*,-10.1%
Cc1ccc(C)c(SCC(=O)N(C)CC(=O)Nc2ccc(N3CCOCC3)cc2)c1,-25.4%,7.9%,-34.7%,-17.3%,?,44.7µM*
Cc1nc2ccc(C(=O)N3CCC(O)(Cc4ccccc4)CC3)cn2c1N(C)C(=O)CCc1ccccc1,14.7%,.,.,.,2.9%,.
CCNC(=S)N1CCN(Cc2ccccc2)CC1,-3.9%,?,50.1µM*,8.91µM*,-0.9%,15.8µM*
